Test results as given in PubChem BioAssay (NCI).
The panel holds about 83,000 compounds, 20% with a hit somewhere; the sample as a whole holds those more often.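 Cell lines were cultured in 96-well plates, exposed to a single compound concentration, and assessed for percent growth 48 hours later.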 Activity calls are given as the source filed them. How the source made its calls: active means growth percent below 10; inactive means the rest.

Columns and labels:
Experiment in all cases: NCI-60 one-dose screen, 48 h (100 = growth as untreated, 0 = no growth, -100 = all killed)
Conditions in all cases: 10 µM unless noted
RPMI-8226 leukemia = tested on: RPMI-8226 leukemia
OVCAR-5 ovarian = tested on: OVCAR-5 ovarian
OVCAR-4 ovarian = tested on: OVCAR-4 ovarian
SK-OV-3 ovarian = tested on: SK-OV-3 ovarian
IGROV1 ovarian = tested on: IGROV1 ovarian
OVCAR-3 ovarian = tested on: OVCAR-3 ovarian
NCI/ADR-RES ovarian = tested on: NCI/ADR-RES ovarian
T-47D breast = tested on: T-47D breast
BT-549 breast = tested on: BT-549 breast
MDA-MB-435 melanoma = tested on: MDA-MB-435 melanoma
SW-620 colon = tested on: SW-620 colon
MCF7 breast = tested on: MCF7 breast
HCT-116 colon = tested on: HCT-116 colon
HCC-2998 colon = tested on: HCC-2998 colon
KM12 colon = tested on: KM12 colon
HS 578T breast = tested on: HS 578T breast

Measured: growth

COc1ccc(/C=C(/C(=O)N2CCCC2)c2cc(OC)c(OC)c(OC)c2)cc1
inactive: OVCAR-5 ovarian 63.1% | OVCAR-4 ovarian 68.9% | SK-OV-3 ovarian 22.3% | IGROV1 ovarian 49.9% | NCI/ADR-RES ovarian 22% | T-47D breast 42.4% | BT-549 breast 61.1% | SW-620 colon 22.1% | MCF7 breast 24.8% | HCT-116 colon 23.8% | HCC-2998 colon 80.1% | KM12 colon 31.9%
active: RPMI-8226 leukemia 8.53% | OVCAR-3 ovarian 5.36% | MDA-MB-435 melanoma -18.3%

COc1ccc2c(c1)C1(C(=O)N2)C(C#N)=C(c2ccccc2)Nc2c1c(-c1ccccc1)nn2-c1ccccc1 (stereo not given)
inactive: RPMI-8226 leukemia 67.6% | OVCAR-5 ovarian 83.1% | SK-OV-3 ovarian 78.8% | IGROV1 ovarian 49.6% | HS 578T breast 40% | NCI/ADR-RES ovarian 92.7% | T-47D breast 63.4% | BT-549 breast 84.5% | MDA-MB-435 melanoma 55.3% | MCF7 breast 18.1% | HCC-2998 colon 58.1% | KM12 colon 39.7%
active: OVCAR-4 ovarian -1.01% | OVCAR-3 ovarian -69.2% | SW-620 colon 8.54% | HCT-116 colon 4.04%

CCOC(=O)c1cnn(-c2nc(-c3ccc(F)cc3)c(C#N)c(N3CCOCC3)n2)c1N
inactive: RPMI-8226 leukemia 103% | OVCAR-5 ovarian 95% | OVCAR-4 ovarian 101% | SK-OV-3 ovarian 101% | IGROV1 ovarian 102% | OVCAR-3 ovarian 113% | HS 578T breast 103% | NCI/ADR-RES ovarian 96.7% | T-47D breast 83.9% | BT-549 breast 95.6% | MDA-MB-435 melanoma 99.1% | SW-620 colon 104% | MCF7 breast 89.9% | HCT-116 colon 99.5% | HCC-2998 colon 111% | KM12 colon 105%

O=C(CN1N=C(c2ccc(F)cc2)CCC1=O)Nc1nccs1
inactive: RPMI-8226 leukemia 103% | OVCAR-5 ovarian 107% | OVCAR-4 ovarian 97.6% | SK-OV-3 ovarian 97.7% | IGROV1 ovarian 100% | OVCAR-3 ovarian 113% | HS 578T breast 100% | NCI/ADR-RES ovarian 109% | T-47D breast 83.7% | BT-549 breast 101% | SW-620 colon 91.6% | MCF7 breast 93.8% | HCT-116 colon 104% | HCC-2998 colon 97.6% | KM12 colon 107%

Cc1cc(O)cc(O)c1N=NC1=NCCS1
inactive: RPMI-8226 leukemia 106% | OVCAR-5 ovarian 101% | OVCAR-4 ovarian 102% | SK-OV-3 ovarian 97.2% | IGROV1 ovarian 104% | OVCAR-3 ovarian 104% | HS 578T breast 116% | NCI/ADR-RES ovarian 103% | T-47D breast 92.5% | BT-549 breast 93.9% | MDA-MB-435 melanoma 105% | SW-620 colon 111% | MCF7 breast 86.5% | HCT-116 colon 93.3% | HCC-2998 colon 95.7% | KM12 colon 102%

COc1ccc(C(=O)c2cc(OC)c(C)c(OC)c2)cc1OC(=O)CCl
inactive: RPMI-8226 leukemia 28.3% | OVCAR-5 ovarian 74.8% | OVCAR-4 ovarian 60.1% | SK-OV-3 ovarian 19.4% | IGROV1 ovarian 30.7% | HS 578T breast 40.5% | NCI/ADR-RES ovarian 10.5% | T-47D breast 43.8% | BT-549 breast 15.6% | SW-620 colon 24.1% | MCF7 breast 13.4% | HCT-116 colon 10.2% | HCC-2998 colon 24.9% | KM12 colon 19.1%
active: OVCAR-3 ovarian -8.39% | MDA-MB-435 melanoma -17.2%

CC(/C=C/c1ccccc1)=N/NC(=O)c1ccncc1
inactive: RPMI-8226 leukemia 99.9% | OVCAR-5 ovarian 114% | OVCAR-4 ovarian 105% | SK-OV-3 ovarian 105% | IGROV1 ovarian 103% | OVCAR-3 ovarian 109% | HS 578T breast 99.6% | NCI/ADR-RES ovarian 107% | T-47D breast 99% | BT-549 breast 105% | MDA-MB-435 melanoma 106% | SW-620 colon 98.7% | MCF7 breast 93.6% | HCT-116 colon 92.7% | HCC-2998 colon 107% | KM12 colon 105%

N#CCNc1ccc(C(=O)O)cc1
inactive: RPMI-8226 leukemia 102% | OVCAR-5 ovarian 120% | OVCAR-4 ovarian 117% | SK-OV-3 ovarian 105% | IGROV1 ovarian 103% | HS 578T breast 105% | NCI/ADR-RES ovarian 105% | T-47D breast 99.2% | BT-549 breast 106% | MDA-MB-435 melanoma 101% | SW-620 colon 103% | MCF7 breast 98.9% | HCT-116 colon 103% | HCC-2998 colon 104% | KM12 colon 105%

CCOC(=O)c1c(C)nc2c(c1N)/C(=C/c1ccc[nH]1)C(=O)N2Cc1ccc(C(F)(F)F)cc1
inactive: RPMI-8226 leukemia 104% | OVCAR-5 ovarian 74.5% | OVCAR-4 ovarian 12.6% | SK-OV-3 ovarian 21.9% | IGROV1 ovarian 54.7% | OVCAR-3 ovarian 47.7% | HS 578T breast 38% | NCI/ADR-RES ovarian 49.7% | T-47D breast 24.8% | BT-549 breast 58.4% | MDA-MB-435 melanoma 90.9% | SW-620 colon 66% | MCF7 breast 45.1% | HCT-116 colon 28.4% | HCC-2998 colon 91.2% | KM12 colon 81.6%

Cc1cccc2nc3c(n12)C(=O)C(=O)c1ccccc1-3
inactive: RPMI-8226 leukemia 44.9% | OVCAR-5 ovarian 104% | OVCAR-4 ovarian 83.1% | SK-OV-3 ovarian 79.5% | IGROV1 ovarian 44.7% | OVCAR-3 ovarian 54% | HS 578T breast 75.2% | NCI/ADR-RES ovarian 50.3% | T-47D breast 62.5% | BT-549 breast 78.6% | SW-620 colon 79.4% | MCF7 breast 47.9% | HCT-116 colon 38.7% | HCC-2998 colon 115% | KM12 colon 90.6%

O=S(=O)(O)c1ccc(N=NSc2ccc3ccccc3c2)cc1
inactive: RPMI-8226 leukemia 91.7% | OVCAR-5 ovarian 106% | OVCAR-4 ovarian 101% | SK-OV-3 ovarian 112% | IGROV1 ovarian 93.2% | HS 578T breast 98.7% | NCI/ADR-RES ovarian 96.4% | T-47D breast 82.2% | BT-549 breast 94% | MDA-MB-435 melanoma 99.9% | SW-620 colon 96.5% | MCF7 breast 98.9% | HCT-116 colon 85.8% | HCC-2998 colon 97.2% | KM12 colon 98.6%

COc1ccc(-c2cs/c(=N\N=C\c3ccc(O)cc3O)n2/N=C/c2ccc(O)cc2O)cc1
active: RPMI-8226 leukemia -25.9% | OVCAR-4 ovarian -7.88% | SK-OV-3 ovarian -30.8% | IGROV1 ovarian -17.2% | OVCAR-3 ovarian -63.5% | NCI/ADR-RES ovarian -12.4% | T-47D breast -36.8% | BT-549 breast -10.4% | MDA-MB-435 melanoma -32.8% | SW-620 colon -51.3% | MCF7 breast -11.5% | HCT-116 colon -52.8% | HCC-2998 colon 4.8% | KM12 colon -51%
inactive: OVCAR-5 ovarian 10.6% | HS 578T breast 24.1%

COc1ccc(/C=C/C(=O)Nc2ncnc3nc[nH]c23)cc1
inactive: RPMI-8226 leukemia 99% | OVCAR-5 ovarian 118% | OVCAR-4 ovarian 98.8% | SK-OV-3 ovarian 113% | IGROV1 ovarian 105% | OVCAR-3 ovarian 104% | HS 578T breast 101% | NCI/ADR-RES ovarian 96.6% | T-47D breast 91.2% | BT-549 breast 103% | MDA-MB-435 melanoma 91.1% | SW-620 colon 110% | MCF7 breast 78.9% | HCT-116 colon 101% | HCC-2998 colon 111% | KM12 colon 95.8%

Cc1ccc(-c2nc(C#N)c(S(=O)(=O)N(C)CCO)o2)cc1
inactive: RPMI-8226 leukemia 27.7% | OVCAR-5 ovarian 92% | OVCAR-4 ovarian 105% | SK-OV-3 ovarian 102% | IGROV1 ovarian 60.5% | OVCAR-3 ovarian 42.3% | HS 578T breast 99.3% | NCI/ADR-RES ovarian 96.7% | T-47D breast 67.3% | BT-549 breast 76.7% | MDA-MB-435 melanoma 65% | SW-620 colon 35.1% | MCF7 breast 39.8% | HCT-116 colon 53.4% | HCC-2998 colon 107% | KM12 colon 89.9%

CCOC(=O)/C(=C/c1c(-c2ccccc2)[nH]c2ccccc12)C(=O)c1ccc(Cl)cc1
inactive: OVCAR-5 ovarian 95.8% | OVCAR-4 ovarian 46.8% | SK-OV-3 ovarian 81.6% | IGROV1 ovarian 98.5% | OVCAR-3 ovarian 38.5% | HS 578T breast 63.4% | NCI/ADR-RES ovarian 45.4% | T-47D breast 24.9% | BT-549 breast 64.7% | SW-620 colon 45.4% | MCF7 breast 28.4% | HCT-116 colon 14% | HCC-2998 colon 67.1% | KM12 colon 18.6%
active: RPMI-8226 leukemia -17.2% | MDA-MB-435 melanoma 9.31%
